Rows were chosen to be rich in hits. Some 2.1% of all compounds tested hit in one or more screens of this group.
CendR NRP1 mod – modulators of CendR peptide binding to NRP-1, primary screen, biochemical, fluorescence polarization, uHTS; Neuropilin-1 (Homo sapiens), O14786; FAM-RPARPAR peptide binding to NRP-1; inhibition, % at 25 µM; 360,000 compounds, 0.85% hits;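 active = inhibition or corrected inhibition above about 18%, plus a signal ratio from 0.5 to 1.5, limit read from the data, passing the limit was not always enough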
MLLE-PAM2 inh – inhibitors of PABP1 MLLE–PAM2 peptide binding, primary screen, biochemical, fluorescence polarization, FITC-PAM2, GST-MLLE | AID 588489, 2011 | Polyadenylate-binding protein 1 (Homo sapiens), P11940 | inhibition, % at 20 µM | 360,000 compounds, 0.36% hits; in the data active = inhibition above about 35%, passing the limit was not always enough;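 also: plate controls were DMSO wells with GST-MLLE for no effect and wells lacking GST-MLLE protein for full effect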
PABP polyA inh – PABP poly(A) RNA binding inhibitors, primary screen, biochemical, fluorescence polarization, uHTS. AID 2014, 2009. inhibition, % at 35 µM. 290,000 compounds, 1% hits. Polyadenylate-binding protein 1 (Homo sapiens), P11940;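 also: calls also rest on retests at 20 µM and on dose response follow-up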
eIF4H FP inh – human eIF4H binding inhibitors, primary screen, translation initiation inhibitor project, biochemical, uHTS, fluorescence polarization. eIF4H fluorescence polarization binding assay. 290,000 compounds, 0.94% hits. inhibition, % at 35 µM;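 also: calls also rest on retests at 20 µM and on dose response follow-up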
The depositor's hits bear a star; ? = inconclusive; · = not tested or not shown; + = active, no number. Unless noted, no rule for the calls is given here.

SMILES	CendR NRP1 mod	MLLE-PAM2 inh	PABP polyA inh	eIF4H FP inh
COc1cc(NC(=O)c2ccccc2)c(OC)cc1NC(=O)Cc1cccs1	-8	-20	7	58*
COc1ccc2nc(SCC(=O)C(C)(C)C)[nH]c2c1	6	-19	8	6
CC(C)CC(=O)C1=C(O)C(=O)N(Cc2ccccc2)C1c1ccccc1 (stereo unspecified)	6	7	-2	-1
CCCCCCCCN1C(=O)[C@H](CC(=O)NCc2ccc(OC)c(OC)c2)C[C@@]2(C(=O)OCC)CCCC=C12	-8	·	·	·
CCOC(=O)c1cc(C(=O)c2ccccc2O)cn2c(=O)c3c(C)c(C)sc3nc12	·	·	40	73*
COc1cccc(N(CC(=O)NC2CCCCC2)C(=O)Cn2nnc(-c3ccc(C)o3)n2)c1	0	-8	0	-8
COC(=O)[C@@]12C[C@@H](CC(=O)NCC3CCCCC3)C(=O)N(CCc3ccc(OC)c(OC)c3)C1=CCC(C)(C)C2	9	·	·	·
O=C(CSc1cn[nH]n1)Nc1ccc(O)c(C(=O)O)c1	-5	38*	9	8
O=C(Cc1ccccc1Cl)NCc1cccnc1	2	-12	3	8
CN1C(=O)C2(OCC(CO)([N+](=O)[O-])CO2)c2ccccc21 (stereo unspecified)	8	-8	2	-3
O=C(O)COc1ccc2oc3c(c2c1)CCCC3	-7	12	-8	-2
CN1CCc2c(sc3c2C(=O)NC(c2ccccc2)N3)C1 (stereo unspecified)	-21	-48	+	63*
COc1cccc(CN2CC(C(=O)N(C)C3CCOCC3)CCC2=O)c1 (stereo unspecified)	4	4	0	-9
COc1ccc(O)c(/C=N/NC(=S)Nc2cccnc2)c1	-1	41*	8	12
COC(=O)c1cnc(Oc2ccc(NC(=O)NC(=O)c3ccccc3Cl)cc2)cc1C(F)(F)F	29*	10	8	0
CCNC(=O)c1cc2c(c(-c3cccc(-c4cccc(C(=O)N(C)C)c4)c3)n1)[C@@H](CCO)N(S(=O)C(C)(C)C)C2 (stereo partly specified)	-61	-35	·	·
COCc1nnc(NC(=O)C(C)C)s1	26*	-6	1	0
O=C1CCCC(O)=C1Sc1ccccc1C(=O)O	2	9	51	87*
O=C(Cn1cc([N+](=O)[O-])cn1)N1CCN(Cc2ccc3c(c2)OCO3)CC1	11	10	1	-6
CC1(C)O[C@@H]2[C@H](O1)[C@@H](CO)O[C@H]2n1cnc2c(=O)[nH]cnc21	26*	3	·	·
COc1ccccc1OCC(=O)NNC(=O)CSC(=S)N1CCCC1	24*	-12	·	·
COc1ccc(C2NC(=O)CCC2[N+](=O)[O-])c(OC)c1OC (stereo unspecified)	-14	-3	-9	4
Nc1ncnc2c1ncn2[C@@H]1O[C@H](C(=O)N[C@H](CO)Cc2ccc(O)cc2)[C@@H](O)[C@H]1O	3	4	·	·
C=CCSC1=N/C(=C\c2sccc2C)C(=O)S1	-12	13	-5	-4
COc1ccc(Cc2c(-c3ccc(C#N)cc3)nc3c(Cl)cc(C(F)(F)F)cn23)c(C)c1	-28	·	·	·
SMILES	CendR NRP1 mod	MLLE-PAM2 inh	PABP polyA inh	eIF4H FP inh
C=CCN1C(=O)C2(OCCO2)c2cc(C)ccc21	0	2	-3	-2
CCSc1nc2ccccc2n1Cc1cccc([N+](=O)[O-])c1	23*	-23	-8	-6
Cc1c(CC(=O)N2CCN(C(=O)C3COc4ccccc4O3)CC2)c(=O)oc2cc(O)ccc12 (stereo unspecified)	72*	-3	-6	-2
Cc1ccc(S(=O)(=O)N2CCN(CCOc3ccccc3)CC2)cc1	2	-6	·	·
O=C(O)C1Nc2c(C(F)(F)F)ccc(Cl)c2C2C=CCC12 (stereo unspecified)	20	10	42	42
O=C(COC(=O)c1cccnc1)NC1CCCc2ccccc21 (stereo unspecified)	-26	8	-8	78*
CC1=C/C(=C\c2ccc(Br)o2)C(=O)O1	-16	2	-2	86
CC(=O)OC[C@@H]1CN(Cc2cccc(C(F)(F)F)c2)C[C@H](n2cnc3c(N4CCOCC4)ncnc32)O1	-25	-4	·	·
CCN1C(=O)C2C(C1=O)N1C(c3ccccc3)C3C(=O)N(CC)C(=O)C3N1C2c1ccccc1 (stereo unspecified)	-7	-4	-2	4
CC1CCCCC1NC(=O)CSC1=Nc2ccccc2C2CC=NN12 (stereo unspecified)	-2	27	·	·
N#Cc1ccsc1NC(=O)COC(=O)c1ccc2ccccc2c1	-39	-34	3.5*	56
C/C=C(\C)C(=O)NCCN1C2=NC[C@H](C(C)C)N2C[C@H]1Cc1ccc(O)cc1	-9	-11	0	-13
COc1ccc(CCNC(=O)C(=O)NCC2OCCN2S(=O)(=O)c2ccccc2)cc1 (stereo unspecified)	-1	1	-2	12
CC1(C)c2ccccc2C(=O)c2ccccc21	34*	-6	·	·
COc1nccnc1NS(=O)(=O)c1ccc(NC(=S)NC(=O)/C=C/c2ccccc2)cc1	-32	45*	8	1
Cc1c(C)c2ccc(OCC(=O)NCCN3CCOCC3)cc2oc1=O	9	9	·	·
CCc1nnc(NC(=O)CN2CCN(Cc3cccc(OC)c3)CC2)s1	0	2	12	-8
COc1ccc(CN2C(=O)c3ccccc3C2=O)cc1C(=O)Nc1ccccc1N1CCOCC1	32*	4	-6	-1
COc1ccc(NC(=O)CN2CCN(c3c(C)cccc3C)CC2)cc1	6	0	-15	-3
COc1ccc(C(=O)CSc2n[nH]c(-c3ccco3)n2)cc1	-14	2	65*	71*
COc1cc(CCC(N)c2cccc(O)c2)cc(OC)c1OC (stereo unspecified)	26*	-9	·	·
O=C(O)COc1ccc2c(c1)O/C(=C\c1ccco1)C2=O	-32	10	54*	77*
COc1ccccc1CNC(=O)CN(C)S(=O)(=O)c1ccc2c(c1)c(=O)n(C)c(=O)n2C	1	9	7	-2
C=C1c2cccc(O)c2C(O)=C2C(=O)[C@]3(O)C(O)=C(C(N)=O)C(=O)[C@@H](N(C)C)[C@@H]3[C@@H](O)[C@H]12	13	25	110*	107*
CN(CC(=O)Nc1cccc(F)c1)C(=O)c1ccc(COc2ccccc2)o1	3	-2	·	·
COC(=O)CCC(=O)OC1(C)C(=O)C=C2C=C(C3CC3)N(CCCCO)C=C2C1=O (stereo unspecified)	21*	2	22	38
Cc1ccc(S(=O)(=O)N(C)C)cc1-n1c(SCC(=O)N(C)C)nc2ccccc2c1=O	4	-13	4.2*	52*
Cc1cc(NS(=O)(=O)c2ccc(NC(=S)NC(=O)c3ccc(Br)cc3)cc2)no1	-5	42*	-2	-9
CCOc1ccc(NC(=O)C(=O)NCCN2CCN(S(=O)(=O)c3ccccc3)CC2)cc1	-2	13	0	-19
O=C(/C=C/c1ccco1)NC1=NCCS1	0	35	+	?
